# Measured values reported in PubChem BioAssay (EPA / NIEHS).
# Records with an inconclusive call do not appear. Activity calls are given as the source filed them. Rule for the calls, unless noted: active = hit-call score of the fitted dose curve at least 0.9, where 1 is the maximum; inactive = score below 0.9.
# How the values were obtained:
# [1] = read-out: E-selectin (Homo sapiens) (UniProt P16581); test: BSK_SAg_Eselectin: BioMAP Diversity Plus: SAg Assay for Eselectin Biomarker Activity (AID 2283091); conditions: primary human HUVEC with PBMC; actives raise or lower the signal
# How it was run: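 Cell-surface E-selectin is read by ELISA at 24 h in the SAg co-culture of HUVEC and PBMC. Curves are fitted in both directions relative to DMSO. Parallel SRB total-protein staining tracks overt toxicity.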
# [2] = read-out: Monokine induced gamma interferon (MIG), CXCL9 (gene 4283); test: BSK_SAg_MIG: BioMAP Diversity Plus: SAg Assay for Monokine induced gamma interferon (MIG) Biomarker Activity (AID 2283092); conditions: primary human HUVEC with PBMC; actives raise or lower the signal
# How it was run: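 Values reflect bidirectional fitting of ELISA-measured MIG against DMSO vehicle, taken 24 h after dosing of a co-culture of human umbilical vein endothelial cells and peripheral blood mononuclear cells.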
# [3] = BSK_SAg_PBMCCytotoxicity: PBMC Cytotoxicity Assessment in the BioMAP Diversity Plus: SAg Assay (AID 2283093); conditions: primary human HUVEC with PBMC;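 note: fitted both ways against DMSO so a hit may be loss or gain of signal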;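 for AC50: PBMC superantigen activated with SEB plus TSST-1 one hour after compound addition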
# How it was run: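 PBMC viability by Alamar Blue reduction, fluorescence read at 546/580 nm after 6 h dye exposure. Cells were dosed 1 h before SEB plus TSST-1 activation (20 ng/mL final each), then held 90 h; endothelial/PBMC human co-culture.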
# [4] = read-out: Interleukin-8 (IL8), CXCL8 (gene 3576); test: BSK_SAg_IL8: BioMAP Diversity Plus: SAg Assay for Interleukin-8 (IL8) Biomarker Activity (AID 2283094); conditions: primary human HUVEC with PBMC; actives raise or lower the signal
# How it was run: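 Primary human endothelial cells with PBMC, exposed 24 h; IL-8 determined by ELISA, analysed bidirectionally relative to DMSO.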
# [5] = BSK_SAg_Proliferation: Cell Proliferation Assessment in the BioMAP Diversity Plus: SAg Assay (AID 2283095); conditions: primary human HUVEC with PBMC;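 note: relative cell number as total protein by SRB absorbance in sub-confluent culture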
# How it was run: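 A human primary co-culture of umbilical vein endothelium and blood mononuclear cells receives compound; relative cell number is quantified at 96 h by SRB staining and 560 nm absorbance, with DMSO-referenced bidirectional curve fitting.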
# [6] = BSK_SAg_SRB: Viability Assessment in the BioMAP Diversity Plus: SAg Assay (AID 2283096); conditions: primary human HUVEC with PBMC;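 note: cells read one day after compound addition; hits may be either gain or loss of signal compared with DMSO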
# How it was run: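 Compounds were added to a human vascular co-culture of umbilical vein endothelium and PBMC. After 24 h, parallel cultures were fixed with 10% TCA, stained with 0.1% sulforhodamine B and read at 560 nm. Gain or loss of signal was fitted relative to DMSO.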
# [7] = target: human CYP2A6, CYP2A6 (gene 1548) (UniProt P11509); test: NVS_ADME_hCYP2A6: NovaScreen (NVS) CYP450-related Enzyme Activity (ADME) Assay for human CYP2A6 (AID 2283099; active = hit-call score of the fitted dose curve at least 0.9, where 1 is the maximum)
# Chain of human CYP2A6, CYP2A6 (gene 1548) (P11509 whole entry, looked up): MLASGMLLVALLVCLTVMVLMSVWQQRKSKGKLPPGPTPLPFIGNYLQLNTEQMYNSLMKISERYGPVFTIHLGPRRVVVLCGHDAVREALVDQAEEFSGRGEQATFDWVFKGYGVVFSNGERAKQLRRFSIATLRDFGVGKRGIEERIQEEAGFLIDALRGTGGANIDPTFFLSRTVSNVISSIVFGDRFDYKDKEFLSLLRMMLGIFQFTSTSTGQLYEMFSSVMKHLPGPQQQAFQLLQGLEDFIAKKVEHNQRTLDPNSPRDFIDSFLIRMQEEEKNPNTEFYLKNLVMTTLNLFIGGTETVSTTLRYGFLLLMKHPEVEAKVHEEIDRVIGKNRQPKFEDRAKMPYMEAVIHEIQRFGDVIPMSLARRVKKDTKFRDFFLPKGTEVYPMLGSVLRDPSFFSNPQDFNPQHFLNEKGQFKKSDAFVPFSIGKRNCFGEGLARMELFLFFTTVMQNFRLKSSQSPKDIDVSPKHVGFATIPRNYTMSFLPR
# How it was run: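 Compounds screened at 10 uM (duplicate) and, if active, titrated to a 20 uM top concentration against insect-cell-expressed CYP2A6. Loss of fluorescent product signal after 0.5 h, relative to acetonitrile baseline, indicates inhibition.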
# [8] = target: human CYP1A1, CYP1A1 (gene 1543) (UniProt P04798); test: NVS_ADME_hCYP1A1: NovaScreen (NVS) CYP450-related Enzyme Activity (ADME) Assay for human CYP1A1 (AID 2283100; active = hit-call score of the fitted dose curve at least 0.9, where 1 is the maximum)
# Chain of human CYP1A1, CYP1A1 (gene 1543) (P04798 whole entry, looked up): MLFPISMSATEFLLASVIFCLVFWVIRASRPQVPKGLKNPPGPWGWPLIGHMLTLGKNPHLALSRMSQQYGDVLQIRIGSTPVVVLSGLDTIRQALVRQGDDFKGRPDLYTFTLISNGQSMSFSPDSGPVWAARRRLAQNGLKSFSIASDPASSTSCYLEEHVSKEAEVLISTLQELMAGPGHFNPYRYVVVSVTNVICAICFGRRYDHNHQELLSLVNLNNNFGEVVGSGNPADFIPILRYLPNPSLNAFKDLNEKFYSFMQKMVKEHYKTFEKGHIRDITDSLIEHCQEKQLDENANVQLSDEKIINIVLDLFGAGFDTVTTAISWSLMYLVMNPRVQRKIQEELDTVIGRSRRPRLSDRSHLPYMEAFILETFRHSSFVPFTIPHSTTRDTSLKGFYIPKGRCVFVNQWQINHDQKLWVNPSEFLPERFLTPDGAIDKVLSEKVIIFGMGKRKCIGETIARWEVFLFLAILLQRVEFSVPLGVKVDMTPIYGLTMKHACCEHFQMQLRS
# How it was run: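 Chemicals were first tested in duplicate at 10 uM, and those passing a 30% inhibition threshold were rerun as concentration series topping at 20 uM. Fluorescence read-out of recombinant enzyme turnover after 1 h, relative to acetonitrile.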
# [9] = target: human CYP2B6, CYP2B6 (gene 1555) (UniProt P20813); test: NVS_ADME_hCYP2B6: NovaScreen (NVS) CYP450-related Enzyme Activity (ADME) Assay for human CYP2B6 (AID 2283101; active = hit-call score of the fitted dose curve at least 0.9, where 1 is the maximum)
# Chain of human CYP2B6, CYP2B6 (gene 1555) (P20813 whole entry, looked up): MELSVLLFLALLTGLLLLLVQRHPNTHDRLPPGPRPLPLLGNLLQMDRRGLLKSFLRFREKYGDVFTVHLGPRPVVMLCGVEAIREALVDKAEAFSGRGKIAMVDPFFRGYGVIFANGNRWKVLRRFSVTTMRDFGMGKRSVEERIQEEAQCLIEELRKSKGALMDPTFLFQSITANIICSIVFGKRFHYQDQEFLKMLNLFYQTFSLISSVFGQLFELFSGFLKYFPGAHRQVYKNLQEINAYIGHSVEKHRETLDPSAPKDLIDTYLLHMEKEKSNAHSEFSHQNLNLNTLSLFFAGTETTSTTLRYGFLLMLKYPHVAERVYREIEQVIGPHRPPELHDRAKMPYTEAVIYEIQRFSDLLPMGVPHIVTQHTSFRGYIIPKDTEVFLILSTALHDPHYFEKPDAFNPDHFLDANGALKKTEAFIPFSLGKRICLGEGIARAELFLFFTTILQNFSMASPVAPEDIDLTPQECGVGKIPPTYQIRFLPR
# How it was run: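 Compounds were first screened in duplicate at 10 uM against recombinant enzyme, with the fluorescent product measured after 1 hour. Active compounds were retested over a concentration series. Loss of fluorescence versus acetonitrile control was scored as reduced enzyme activity.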
# [10] = target: human CYP19A1, CYP19A1 (gene 1588) (UniProt P11511); test: NVS_ADME_hCYP19A1: NovaScreen (NVS) CYP450-related Enzyme Activity (ADME) Assay for human CYP19A1 (AID 2283098; active = hit-call score of the fitted dose curve at least 0.9, where 1 is the maximum)
# Chain of human CYP19A1, CYP19A1 (gene 1588) (P11511 whole entry, looked up): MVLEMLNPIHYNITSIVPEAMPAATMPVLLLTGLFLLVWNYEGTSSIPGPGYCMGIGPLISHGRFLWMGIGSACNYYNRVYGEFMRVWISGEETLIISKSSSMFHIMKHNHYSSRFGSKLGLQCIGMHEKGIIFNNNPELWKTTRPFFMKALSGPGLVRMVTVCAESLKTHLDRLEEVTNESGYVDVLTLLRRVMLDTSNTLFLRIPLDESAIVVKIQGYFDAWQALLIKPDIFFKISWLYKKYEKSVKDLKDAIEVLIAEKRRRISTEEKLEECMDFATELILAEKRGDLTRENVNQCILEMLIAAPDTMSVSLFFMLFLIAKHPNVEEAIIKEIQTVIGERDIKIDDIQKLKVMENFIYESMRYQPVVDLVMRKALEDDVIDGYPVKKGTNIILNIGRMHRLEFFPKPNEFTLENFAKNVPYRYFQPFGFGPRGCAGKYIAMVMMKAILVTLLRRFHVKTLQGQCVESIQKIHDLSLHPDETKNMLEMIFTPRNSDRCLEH
# How it was run: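 Fluorescence intensity read-out; activity taken as signal loss relative to acetonitrile vehicle. Extracted enzyme, specific substrate, no cells, 0.5 h exposure. Duplicate single-point screen at 10 uM, then concentration–response follow-up for actives.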
# Chain of E-selectin (Homo sapiens) (P16581 whole entry, looked up): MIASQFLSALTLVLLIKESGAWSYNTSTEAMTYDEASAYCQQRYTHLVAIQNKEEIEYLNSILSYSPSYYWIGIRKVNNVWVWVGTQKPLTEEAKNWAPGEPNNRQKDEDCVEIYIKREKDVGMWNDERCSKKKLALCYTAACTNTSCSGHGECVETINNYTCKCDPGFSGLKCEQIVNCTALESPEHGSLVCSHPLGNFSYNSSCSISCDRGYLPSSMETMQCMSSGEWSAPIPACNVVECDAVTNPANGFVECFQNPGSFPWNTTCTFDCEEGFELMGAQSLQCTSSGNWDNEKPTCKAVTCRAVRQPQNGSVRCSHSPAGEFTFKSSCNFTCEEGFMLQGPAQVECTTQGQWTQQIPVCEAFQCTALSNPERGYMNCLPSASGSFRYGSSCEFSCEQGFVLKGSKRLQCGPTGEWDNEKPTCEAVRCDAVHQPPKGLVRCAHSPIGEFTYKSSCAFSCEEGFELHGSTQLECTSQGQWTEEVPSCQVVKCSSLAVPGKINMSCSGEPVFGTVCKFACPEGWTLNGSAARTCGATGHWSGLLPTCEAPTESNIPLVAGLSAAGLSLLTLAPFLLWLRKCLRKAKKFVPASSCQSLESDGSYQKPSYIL
smiles,measurement,setting,value
C[N+](C)(C)CC1CO1 (stereo not drawn),outcome,[1],inactive
same,outcome,[2],inactive
same,outcome,[3],inactive
same,outcome,[4],inactive
same,outcome,[5],inactive
same,outcome,[6],inactive
same,outcome,[7],inactive
Nc1ccc(N=Nc2ccccc2)cc1,outcome,[1],inactive
same,outcome,[2],inactive
same,outcome,[3],inactive
same,outcome,[4],inactive
same,outcome,[5],inactive
same,outcome,[6],inactive
same,outcome,[7],inactive
same,outcome,[8],inactive
same,AC50,[9],0.261 µM (active)
Cc1cccc(N)c1N,outcome,[1],inactive
same,outcome,[2],inactive
same,outcome,[3],inactive
same,outcome,[4],inactive
same,outcome,[5],inactive
same,outcome,[6],inactive
same,outcome,[7],inactive
O=C(Nc1ccccc1)c1ccccc1I,outcome,[1],inactive
same,outcome,[2],inactive
same,outcome,[3],inactive
same,outcome,[4],inactive
same,outcome,[5],inactive
same,outcome,[6],inactive
same,outcome,[8],inactive
COc1cc(C=O)cc2c1[C@H](COC(N)=O)[C@]1(OC(C)=O)ON2C[C@H]2[C@@H]1N2C(C)=O,AC50,[1],21.4 µM (active)
same,AC50,[2],28.7 µM (active)
same,AC50,[3],4.25 µM (active)
same,AC50,[4],8.56 µM (active)
same,AC50,[5],0.402 µM (active)
same,AC50,[6],4.34 µM (active)
CNC(=O)Oc1cccc2c1OC(C)(C)C2,outcome,[1],inactive
same,outcome,[2],inactive
same,outcome,[3],inactive
same,outcome,[4],inactive
same,outcome,[5],inactive
same,outcome,[6],inactive
O=C(N[C@H](c1ccccc1)[C@@H]1CN2CCC1CC2)c1c(Cl)ccc(C(F)(F)F)c1Cl,outcome,[1],inactive
same,outcome,[2],inactive
same,AC50,[3],14.7 µM (active)
same,AC50,[4],20.2 µM (active)
same,AC50,[5],29.7 µM (active)
same,outcome,[6],inactive
same,outcome,[7],inactive
CCCCCCCCCCCCCN1CC(C)OC(C)C1 (stereo not drawn),outcome,[1],inactive
same,outcome,[2],inactive
same,outcome,[3],inactive
same,outcome,[4],inactive
same,outcome,[5],inactive
same,outcome,[6],inactive
[Cl-].[Cl-].[Hg+2],AC50,[1],20 µM (active)
same,outcome,[2],inactive
same,AC50,[3],31 µM (active)
same,outcome,[4],inactive
same,AC50,[5],22.7 µM (active)
same,outcome,[6],inactive
same,AC50,[7],14.8 µM (active)
same,AC50,[8],14.3 µM (active)
same,AC50,[9],9.16 µM (active)
CS(=O)(=O)NC(=O)c1cc(Oc2ccc(C(F)(F)F)cc2Cl)ccc1[N+](=O)[O-],outcome,[1],inactive
same,outcome,[2],inactive
same,outcome,[3],inactive
same,outcome,[4],inactive
same,outcome,[5],inactive
same,outcome,[6],inactive
same,outcome,[10],inactive
Nc1ccc(Cc2ccc(N)cc2)cc1,AC50,[1],13.6 µM (active)
same,outcome,[2],inactive
same,outcome,[3],inactive
same,outcome,[4],inactive
same,outcome,[5],inactive
same,outcome,[6],inactive
same,outcome,[8],inactive
same,AC50,[9],0.719 µM (active)
Nc1ccc(Oc2ccc(N)cc2)cc1,outcome,[1],inactive
same,outcome,[2],inactive
same,outcome,[3],inactive
same,outcome,[4],inactive
same,outcome,[5],inactive
same,outcome,[6],inactive
same,outcome,[8],inactive
same,AC50,[9],2.57 µM (active)
COC(=O)c1ccccc1N,outcome,[1],inactive
same,outcome,[2],inactive
same,outcome,[3],inactive
same,outcome,[4],inactive
same,outcome,[5],inactive
same,outcome,[6],inactive
